From PMC4336329 (PLoS ONE, 2015)
Hit rate of the full screen: of about 310,000 compounds, about 2,200 (0.71%) showed an effect of 50% or more. Effects have a minus sign here. Only a selection was taken, and strong results are over-represented in it overall.

Biological target: human ether-à-go-go-related gene (hERG) potassium channel (human, UniProt Q12809)
Experiment: primary screen, population patch clamp on CHO cells stably expressing hERG; higher = less effect of the substance
Protocol: Briefly, Chinese hamster ovary (CHO) cells stably expressing the hERG channel were dislodged from tissue culture flasks and dispensed into PPC plates. […] During the recording, background leak currents were estimated by a 100 ms step to -80 mV from an initial holding potential of -70 mV and subtracted from the subsequent current measurement. The campaign was conducted in two phases using slight differences in recording protocol. In the first phase, the initial voltage pulse used a 100 ms step to -30 mV from a holding potential of -70 mV, a 2 s conditioning step to +25 mV, and a 2 s test step to -30 mV. During the second phase of the screen, the potential during the conditioning step was raised to +45 mV. In both phases of the campaign, a secondary voltage pulse was applied using the same parameters as the second phase initial pulse. The initial and secondary pulses were applied in the absence of compound, and upon application of 1 μM and 10 μM test concentrations. Small molecule effects on hERG current density were quantified by […].

human ether-à-go-go-related gene (hERG) potassium channel, sequence (Q12809 whole entry, looked up): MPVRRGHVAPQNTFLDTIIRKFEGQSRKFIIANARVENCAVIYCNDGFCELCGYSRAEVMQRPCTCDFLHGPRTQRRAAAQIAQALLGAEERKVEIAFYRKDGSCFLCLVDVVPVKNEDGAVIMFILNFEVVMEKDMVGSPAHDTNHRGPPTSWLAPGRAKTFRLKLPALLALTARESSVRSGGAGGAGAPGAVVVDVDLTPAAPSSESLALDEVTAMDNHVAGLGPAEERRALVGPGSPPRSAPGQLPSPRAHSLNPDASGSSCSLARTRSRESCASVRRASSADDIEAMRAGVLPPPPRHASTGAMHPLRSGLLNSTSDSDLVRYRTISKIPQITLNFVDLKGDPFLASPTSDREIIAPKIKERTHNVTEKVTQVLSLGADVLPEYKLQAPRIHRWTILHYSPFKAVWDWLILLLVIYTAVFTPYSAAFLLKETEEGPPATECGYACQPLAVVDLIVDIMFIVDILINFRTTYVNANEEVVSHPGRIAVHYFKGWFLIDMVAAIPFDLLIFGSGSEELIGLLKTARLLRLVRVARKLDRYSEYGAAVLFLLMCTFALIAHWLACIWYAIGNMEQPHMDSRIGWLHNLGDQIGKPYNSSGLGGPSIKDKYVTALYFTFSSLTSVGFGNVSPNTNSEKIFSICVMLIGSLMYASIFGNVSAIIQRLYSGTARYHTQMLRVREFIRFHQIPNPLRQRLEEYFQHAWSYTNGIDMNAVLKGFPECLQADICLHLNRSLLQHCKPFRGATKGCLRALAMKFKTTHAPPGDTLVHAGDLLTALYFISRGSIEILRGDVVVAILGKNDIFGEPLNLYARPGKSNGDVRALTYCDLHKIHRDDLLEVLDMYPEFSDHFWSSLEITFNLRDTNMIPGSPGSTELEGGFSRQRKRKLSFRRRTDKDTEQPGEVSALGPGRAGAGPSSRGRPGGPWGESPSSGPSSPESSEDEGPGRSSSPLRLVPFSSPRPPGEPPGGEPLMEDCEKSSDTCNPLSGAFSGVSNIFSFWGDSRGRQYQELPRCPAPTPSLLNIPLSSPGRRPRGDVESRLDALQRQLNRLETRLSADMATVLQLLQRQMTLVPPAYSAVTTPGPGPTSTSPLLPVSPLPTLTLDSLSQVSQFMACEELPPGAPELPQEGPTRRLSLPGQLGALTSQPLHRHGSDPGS

SMILES | hERG current change (%, negative = inhibition) at 1uM
COc1ccc(C(=O)NC2CCCCCC2)cc1OC1CCN(C(C)=O)CC1 | 7.33%
Cc1ccc(-n2nc(C)c3c2OC(N)=C(C#N)C3c2cccs2)cc1 (stereo not drawn) | 9.08%
CC12CN3CC(C)(CN(C1)C3c1ccccc1)C2O (stereo not drawn) | 9.98%
Cc1ccc(C(=O)c2c3ccc(C(F)(F)F)cc3[n+]([O-])n2CCC[NH3+])cc1.O=C([O-])C(F)(F)F | -64.4%
O=C(OCc1ccc(F)cc1)c1cc(S(=O)(=O)N2CCCCC2)ccc1N1CCOCC1 | 4.59%
Brc1csc(C=Nc2ccc3c(c2)OCCOCCOCCOCCO3)c1 | -78.1%
Cc1ccc2c(c1)NC(=O)C(CC(=O)NCCCN1CCCC1)O2 (stereo not drawn) | 12.4%
C=CCn1c(C2CC2)n[nH]c1=S | 1.66%
CC(C(=O)O)N1CCCCC1.Cl (stereo not drawn) | -4.62%
Cl.O=C(NC(=S)NC1CCN(Cc2ccccc2)CC1)c1ccc(F)cc1 | -57.5%
CN(C)c1ccc(CNS(=O)(=O)c2csc(C(N)=O)c2)cc1 | 13%
Cc1ccc(P(=S)(c2ccc(C)o2)N2CCOCC2)o1 | 3.25%
CCC(=O)c1ccc(N2CCN(C(=O)c3ccc(F)cc3)CC2)c(F)c1 | -10.2%
CC(C)(C)NC(=O)C1Cc2ccccc2CN1S(=O)(=O)c1ccc(F)cc1 (stereo not drawn) | 3.91%
CC(C)CCNC(=O)c1cc(-c2cccs2)nc2ccccc12 | 2.51%
c1ccc([C@H]2CN3C(=N2)Sc2ccccc23)cc1 | 11%
O=C(c1sc2cc([N+](=O)[O-])ccc2c1Cl)N1CCOCC1 | 0.235%
CCC(C)[C@H](NC(=O)[C@@H]1CSC2c3ccccc3C(=O)N21)C(=O)N1CCCCC1 (stereo partly drawn) | 8.7%
CN1CCN(C(=O)/C(=C/c2ccc(N(C)C)cc2)NC(=O)c2ccccc2)CC1 | 7.18%
Cc1ccc(NC(=O)CSc2ccc3nnc(-c4ccccn4)n3n2)cc1 | 5.84%
CN1CCN(C(=O)c2cc3ccccc3oc2=O)CC1 | 8.34%

SMILES | hERG current change (%, negative = inhibition) at 1uM
COc1ccc(S(=O)(=O)N2CCCC2CNC(=O)C(=O)NC2CCCCCC2)cc1 (stereo not drawn) | -3.96%
COC(=O)c1cc(NC(=O)C2(S(=O)(=O)c3ccc(C)cc3)CC2)cc(C(=O)OC)c1 | 0.157%
Fc1ccc(-n2cc(CNCCc3ccccn3)c(-c3ccccc3Cl)n2)cc1 | -78.2%
Cc1csc(NC(=O)CSc2nnc(-c3ccoc3C)n2Cc2ccco2)n1 | -78.4%
COc1ccc(CN2CCCC(C(=O)c3cccc(Cl)c3)C2)cc1 (stereo not drawn) | -7.39%
Cc1ccc(C)c(N2CCN(CCCNC(=O)Cn3cccc3C(=O)c3ccccc3C)CC2)c1 | -22.1%
O=C(Cc1ccc([N+](=O)[O-])cc1)N1CCN(c2ccc([N+](=O)[O-])cc2)CC1 | -82.5%
COc1ccc(CN2CCN(c3ccccc3F)CC2)cc1O | -51.2%
Cc1ccc(NC(=O)CCc2ccc(C)o2)cc1 | 7.21%
Cc1cc(C)nc(/N=C(\N)Nc2ccc(OCCC(C)C)cc2)n1 | -55.9%
O=C(CN1CCN(CC(=O)Nc2ccccc2Cl)CC1)Nc1ccc(F)c(F)c1 | -74%
COc1ccc(NC(=S)N2CCN(C(=O)c3ccco3)CC2)c(OC)c1 | 8.24%
CN(Cc1ccccc1)C(=O)c1ccc(NC2=NC3CS(=O)(=O)CC3S2)cc1 (stereo not drawn) | -3.47%
O=C(NCCCn1ccnc1)/C(=C\c1ccco1)NC(=O)c1ccco1 | -10.8%
Cc1c(C)c2ccc(OCC(=O)NCCCn3ccnc3)c(C)c2oc1=O | -11.1%
Cn1cnnc1SCC(=O)OCN1C(=O)c2ccccc2C1=O | 7.64%
O=c1[nH]c(CN2CC=C(c3ccccc3)CC2)nc2scc(-c3cccs3)c12 | 14.1%
CCN1CCN(C(=O)/C=C/c2ccc(C)cc2)CC1 | 4.54%
CC(C)(C)S(=O)(=O)c1cnc2c(-c3ccsc3)cnn2c1N | 15.9%
CCCCCOc1ccc(/C=C/c2c([N+](=O)[O-])c(=O)n(C)c(=O)n2C)cc1 | 12.2%
O=C(NCCCn1ccnc1)/C(=C/c1ccco1)NC(=O)c1ccco1 | -10.2%
